What all share (test): DAPPL (digital affinity profiling via proximity ligation, sequencing); 10 mM Tris-HCl pH 7.5, 50 mM NaCl, 1 mM DTT, 4% glycerol, room temperature, 30 min; GST-TFs on glutathione beads, 16-mer random dsDNA library, 0.1% formaldehyde crosslink after washing; high values mean tight binding
One test has as its target T1, FEV (Homo sapiens, UniProt Q99581 1-238).
T1 sequence: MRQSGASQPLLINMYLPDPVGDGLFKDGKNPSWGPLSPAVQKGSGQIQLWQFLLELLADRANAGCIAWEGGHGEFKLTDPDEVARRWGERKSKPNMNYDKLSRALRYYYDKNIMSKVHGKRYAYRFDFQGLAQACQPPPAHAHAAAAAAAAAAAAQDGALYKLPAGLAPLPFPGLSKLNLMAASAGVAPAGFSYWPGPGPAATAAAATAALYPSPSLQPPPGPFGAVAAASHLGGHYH
As to conditions: protein: recombinant; tags: N-terminal GST; dsDNA, one strand shown. A digest of the protocol:
(§1)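 In yeast, human transcription factors were expressed with a GST fusion, then pulled down on glutathione beads and given DNA barcodes. Pooled with a tag-only sample, they were exposed to 200 nmole of a 16-mer random double-stranded DNA library (Tris/NaCl/DTT/glycerol buffer, room temperature, 30 min), washed, crosslinked with 0.1% formaldehyde, proximity-ligated using BsaI/T4 ligase for 1 h at 37 °C, PCR-amplified and read on an Illumina NextSeq500. Each hexamer's frequency of reads for a factor, divided by the matching frequency for the tag-only sample, gives the binding signal.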

The next test deals with ETV5 (Homo sapiens, UniProt P41161 1-510). The following applies: protein: recombinant; tags: N-terminal GST; dsDNA, one strand shown. A digest of the protocol:
as §1

The target of a further test is HSF1 (Homo sapiens, UniProt Q00613 1-529). The following applies: protein: recombinant; tags: N-terminal GST; chain copies: 3; dsDNA, one strand shown. In a few lines:
as §1

Another test concerns the target T2, SPIC (Homo sapiens, UniProt Q8N5J4 1-248).
T2 sequence: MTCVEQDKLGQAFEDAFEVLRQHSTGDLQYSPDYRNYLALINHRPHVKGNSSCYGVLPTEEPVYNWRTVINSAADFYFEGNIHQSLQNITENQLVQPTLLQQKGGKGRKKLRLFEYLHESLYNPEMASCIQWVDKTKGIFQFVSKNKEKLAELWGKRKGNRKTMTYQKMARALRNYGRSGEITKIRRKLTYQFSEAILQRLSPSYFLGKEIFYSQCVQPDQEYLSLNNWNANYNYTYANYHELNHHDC
As to conditions: protein: recombinant; tags: N-terminal GST; dsDNA, one strand shown. A digest of the protocol: as §1

A further test has as its target ELF4 (Homo sapiens, UniProt Q99607 1-663). As to conditions: protein: recombinant; tags: N-terminal GST; dsDNA, one strand shown. In a few lines: as §1
The next test has as its target T3, ELK4 (Homo sapiens, UniProt P28324-2 1-405).
T3 sequence: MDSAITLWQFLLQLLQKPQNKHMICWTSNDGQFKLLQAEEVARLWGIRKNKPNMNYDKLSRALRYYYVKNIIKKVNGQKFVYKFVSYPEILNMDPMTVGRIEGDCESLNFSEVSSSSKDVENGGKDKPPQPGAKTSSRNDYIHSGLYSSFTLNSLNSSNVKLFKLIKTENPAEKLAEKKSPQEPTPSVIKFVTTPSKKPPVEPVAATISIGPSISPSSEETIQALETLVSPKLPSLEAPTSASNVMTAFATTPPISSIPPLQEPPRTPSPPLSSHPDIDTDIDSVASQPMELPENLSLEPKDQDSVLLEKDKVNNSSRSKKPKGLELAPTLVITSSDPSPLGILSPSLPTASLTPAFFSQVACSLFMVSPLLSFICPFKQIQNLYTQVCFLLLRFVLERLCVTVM
The following applies: protein: recombinant; tags: N-terminal GST; dsDNA, one strand shown. A digest of the protocol: as §1

A further test addresses T4, ETV2 (Homo sapiens, UniProt O00321 1-342).
T4 sequence: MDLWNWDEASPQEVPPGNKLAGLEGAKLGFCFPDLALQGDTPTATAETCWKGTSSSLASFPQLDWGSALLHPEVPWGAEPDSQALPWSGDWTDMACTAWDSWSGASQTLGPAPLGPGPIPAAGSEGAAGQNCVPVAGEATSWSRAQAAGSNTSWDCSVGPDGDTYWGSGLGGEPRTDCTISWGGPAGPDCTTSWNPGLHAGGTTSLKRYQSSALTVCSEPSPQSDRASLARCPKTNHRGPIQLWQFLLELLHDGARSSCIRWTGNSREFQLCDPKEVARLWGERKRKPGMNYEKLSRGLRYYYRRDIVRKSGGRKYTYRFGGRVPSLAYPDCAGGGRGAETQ
As to conditions: protein: recombinant; tags: N-terminal GST; dsDNA, one strand shown. In a few lines: as §1

Another test concerns the target T5, ELF3 (Homo sapiens, UniProt P78545 1-371).
T5 sequence: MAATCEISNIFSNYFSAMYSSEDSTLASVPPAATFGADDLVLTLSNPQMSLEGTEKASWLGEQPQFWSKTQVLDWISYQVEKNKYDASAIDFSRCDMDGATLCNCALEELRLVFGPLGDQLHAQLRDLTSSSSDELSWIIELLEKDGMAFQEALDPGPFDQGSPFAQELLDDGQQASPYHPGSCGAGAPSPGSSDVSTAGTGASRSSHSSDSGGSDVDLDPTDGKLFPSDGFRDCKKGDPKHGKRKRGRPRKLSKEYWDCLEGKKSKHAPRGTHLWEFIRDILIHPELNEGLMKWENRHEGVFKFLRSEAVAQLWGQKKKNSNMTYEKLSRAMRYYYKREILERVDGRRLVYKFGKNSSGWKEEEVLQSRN
As to conditions: protein: recombinant; tags: N-terminal GST; dsDNA, one strand shown. In a few lines:
as §1

The target in another test is CRX (Homo sapiens, UniProt O43186 1-299). The following applies: protein: recombinant; tags: N-terminal GST; dsDNA, one strand shown. In a few lines: as §1
In another test the target is ETV1 (Homo sapiens, UniProt P50549 1-477). The following applies: protein: recombinant; tags: N-terminal GST; dsDNA, one strand shown. A digest of the protocol:
as §1

A further test addresses T6, ERF (Homo sapiens, UniProt P50548 1-548).
T6 sequence: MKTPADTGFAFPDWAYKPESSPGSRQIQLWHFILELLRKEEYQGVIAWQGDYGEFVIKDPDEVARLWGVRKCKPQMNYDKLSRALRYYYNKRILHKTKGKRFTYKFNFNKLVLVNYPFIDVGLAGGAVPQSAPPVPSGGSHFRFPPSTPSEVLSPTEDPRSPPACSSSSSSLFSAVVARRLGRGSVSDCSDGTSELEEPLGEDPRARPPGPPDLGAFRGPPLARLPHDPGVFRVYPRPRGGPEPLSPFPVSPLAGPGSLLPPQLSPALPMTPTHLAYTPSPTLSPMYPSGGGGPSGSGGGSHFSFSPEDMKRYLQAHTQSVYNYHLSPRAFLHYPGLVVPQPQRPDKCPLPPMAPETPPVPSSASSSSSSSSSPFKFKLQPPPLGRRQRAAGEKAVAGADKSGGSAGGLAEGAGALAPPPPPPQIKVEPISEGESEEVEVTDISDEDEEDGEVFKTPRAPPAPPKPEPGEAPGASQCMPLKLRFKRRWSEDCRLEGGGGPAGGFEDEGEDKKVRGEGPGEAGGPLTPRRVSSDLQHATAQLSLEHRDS
The following applies: protein: recombinant; tags: N-terminal GST; dsDNA, one strand shown. In a few lines:
as §1

A further test addresses T7, ETV3L (Homo sapiens, UniProt Q6ZN32 1-361).
T7 sequence: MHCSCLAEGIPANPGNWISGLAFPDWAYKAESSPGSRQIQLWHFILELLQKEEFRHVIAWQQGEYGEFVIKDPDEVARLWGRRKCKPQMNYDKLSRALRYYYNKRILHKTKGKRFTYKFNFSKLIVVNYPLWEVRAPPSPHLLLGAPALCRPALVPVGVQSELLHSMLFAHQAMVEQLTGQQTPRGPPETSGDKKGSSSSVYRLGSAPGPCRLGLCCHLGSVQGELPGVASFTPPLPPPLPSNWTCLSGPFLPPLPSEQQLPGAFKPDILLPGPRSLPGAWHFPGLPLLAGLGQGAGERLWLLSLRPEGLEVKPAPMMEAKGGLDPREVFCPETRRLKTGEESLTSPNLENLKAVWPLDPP
The following applies: protein: recombinant; tags: N-terminal GST; dsDNA, one strand shown. In a few lines:
as §1

The target of a further test is T8, ETS2 (Homo sapiens, UniProt P15036 1-469).
T8 sequence: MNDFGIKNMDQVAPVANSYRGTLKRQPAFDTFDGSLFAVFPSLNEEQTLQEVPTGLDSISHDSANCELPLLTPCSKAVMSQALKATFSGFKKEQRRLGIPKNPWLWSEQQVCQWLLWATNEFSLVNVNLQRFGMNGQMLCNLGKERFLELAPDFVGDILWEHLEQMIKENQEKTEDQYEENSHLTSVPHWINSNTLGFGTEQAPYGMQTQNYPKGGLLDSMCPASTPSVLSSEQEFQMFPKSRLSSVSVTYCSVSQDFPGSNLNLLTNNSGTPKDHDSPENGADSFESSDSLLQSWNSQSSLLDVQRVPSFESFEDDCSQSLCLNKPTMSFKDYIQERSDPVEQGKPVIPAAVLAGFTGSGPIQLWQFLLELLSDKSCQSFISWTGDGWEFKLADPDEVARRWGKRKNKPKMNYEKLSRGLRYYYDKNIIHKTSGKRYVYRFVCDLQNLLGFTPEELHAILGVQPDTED
As to conditions: protein: recombinant; tags: N-terminal GST; dsDNA, one strand shown. A digest of the protocol:
as §1

Another test addresses T9, SPDEF (Homo sapiens, UniProt O95238 1-335).
T9 sequence: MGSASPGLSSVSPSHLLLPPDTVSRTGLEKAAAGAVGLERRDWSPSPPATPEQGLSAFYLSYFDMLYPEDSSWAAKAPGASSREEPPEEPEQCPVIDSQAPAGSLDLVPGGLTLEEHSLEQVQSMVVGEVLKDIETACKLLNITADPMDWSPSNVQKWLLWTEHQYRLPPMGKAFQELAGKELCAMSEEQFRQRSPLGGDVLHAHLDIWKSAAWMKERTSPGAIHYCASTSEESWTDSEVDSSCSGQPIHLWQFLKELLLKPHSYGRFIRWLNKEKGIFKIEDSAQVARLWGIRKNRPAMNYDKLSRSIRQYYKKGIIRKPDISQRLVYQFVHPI
The following applies: protein: recombinant; tags: N-terminal GST; dsDNA, one strand shown. In a few lines: as §1

A further test deals with T10, ETV7 (Homo sapiens, UniProt Q9Y603 1-341).
T10 sequence: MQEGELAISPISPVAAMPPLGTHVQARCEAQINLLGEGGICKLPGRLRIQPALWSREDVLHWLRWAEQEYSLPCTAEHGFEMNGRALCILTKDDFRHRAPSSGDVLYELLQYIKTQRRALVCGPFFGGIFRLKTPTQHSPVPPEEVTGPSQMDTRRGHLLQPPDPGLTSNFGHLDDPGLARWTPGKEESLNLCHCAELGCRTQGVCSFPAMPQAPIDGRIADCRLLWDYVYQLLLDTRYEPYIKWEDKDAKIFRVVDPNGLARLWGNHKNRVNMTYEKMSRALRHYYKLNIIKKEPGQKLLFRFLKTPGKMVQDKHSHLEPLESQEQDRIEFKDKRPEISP
As to conditions: protein: recombinant; tags: N-terminal GST; dsDNA, one strand shown. A digest of the protocol: as §1

The target in another test is T11, ELF5 (Homo sapiens, UniProt Q9UKW6-2 1-255).
T11 sequence: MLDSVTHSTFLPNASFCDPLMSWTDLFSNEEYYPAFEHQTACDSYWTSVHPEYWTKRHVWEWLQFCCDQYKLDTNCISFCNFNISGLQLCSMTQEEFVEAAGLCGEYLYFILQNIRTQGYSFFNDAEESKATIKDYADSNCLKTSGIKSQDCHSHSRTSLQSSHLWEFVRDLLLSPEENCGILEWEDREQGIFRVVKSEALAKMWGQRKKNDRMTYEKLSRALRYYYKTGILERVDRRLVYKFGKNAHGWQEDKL
As to conditions: protein: recombinant; tags: N-terminal GST; dsDNA, one strand shown. In a few lines:
as §1

Another test deals with T12, ETV3 (Homo sapiens, UniProt P41162-2 1-143).
T12 sequence: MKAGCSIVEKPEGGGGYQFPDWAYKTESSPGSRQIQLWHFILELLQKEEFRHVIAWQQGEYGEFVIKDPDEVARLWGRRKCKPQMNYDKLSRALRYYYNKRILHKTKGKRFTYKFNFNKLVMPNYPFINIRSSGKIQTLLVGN
As to conditions: protein: recombinant; tags: N-terminal GST; dsDNA, one strand shown. A digest of the protocol:
as §1

The target in another test is ETV6 (Homo sapiens, UniProt P41212 1-452). As to conditions: protein: recombinant; tags: N-terminal GST; dsDNA, one strand shown. In a few lines: as §1
Sequence of ETV6 (P41212 whole entry): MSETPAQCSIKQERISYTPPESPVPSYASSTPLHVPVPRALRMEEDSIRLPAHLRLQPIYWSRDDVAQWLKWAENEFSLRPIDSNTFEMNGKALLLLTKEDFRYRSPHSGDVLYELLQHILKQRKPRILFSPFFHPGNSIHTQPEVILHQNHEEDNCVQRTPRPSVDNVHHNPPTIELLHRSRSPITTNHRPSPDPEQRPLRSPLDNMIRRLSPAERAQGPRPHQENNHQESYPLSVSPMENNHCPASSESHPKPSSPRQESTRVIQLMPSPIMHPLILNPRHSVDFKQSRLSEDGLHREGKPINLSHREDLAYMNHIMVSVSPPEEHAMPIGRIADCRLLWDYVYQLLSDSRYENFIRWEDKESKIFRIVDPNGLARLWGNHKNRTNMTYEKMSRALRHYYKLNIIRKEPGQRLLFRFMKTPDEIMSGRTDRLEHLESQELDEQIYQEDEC

Sequence of CRX (O43186 whole entry): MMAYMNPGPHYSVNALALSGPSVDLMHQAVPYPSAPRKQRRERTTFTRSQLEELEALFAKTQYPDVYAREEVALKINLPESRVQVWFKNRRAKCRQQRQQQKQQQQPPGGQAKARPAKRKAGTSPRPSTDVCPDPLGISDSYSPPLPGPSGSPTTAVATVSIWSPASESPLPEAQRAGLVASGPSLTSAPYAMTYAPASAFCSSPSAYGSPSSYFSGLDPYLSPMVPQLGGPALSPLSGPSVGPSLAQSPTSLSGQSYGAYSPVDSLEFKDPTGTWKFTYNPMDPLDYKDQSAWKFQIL
Sequence of ETV1 (P50549 whole entry): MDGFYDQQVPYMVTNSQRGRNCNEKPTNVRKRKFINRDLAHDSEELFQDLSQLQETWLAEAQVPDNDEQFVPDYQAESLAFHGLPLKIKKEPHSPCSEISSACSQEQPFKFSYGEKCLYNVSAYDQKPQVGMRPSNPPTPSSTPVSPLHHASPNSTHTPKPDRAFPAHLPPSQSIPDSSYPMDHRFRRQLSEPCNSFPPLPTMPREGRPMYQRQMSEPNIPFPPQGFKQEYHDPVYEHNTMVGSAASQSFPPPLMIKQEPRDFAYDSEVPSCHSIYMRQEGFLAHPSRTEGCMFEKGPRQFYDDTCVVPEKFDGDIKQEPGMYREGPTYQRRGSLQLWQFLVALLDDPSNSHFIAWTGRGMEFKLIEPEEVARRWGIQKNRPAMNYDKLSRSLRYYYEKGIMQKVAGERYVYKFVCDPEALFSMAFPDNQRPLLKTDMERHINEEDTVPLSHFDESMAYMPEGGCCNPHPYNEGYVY
Sequence of ETV5 (P41161 whole entry): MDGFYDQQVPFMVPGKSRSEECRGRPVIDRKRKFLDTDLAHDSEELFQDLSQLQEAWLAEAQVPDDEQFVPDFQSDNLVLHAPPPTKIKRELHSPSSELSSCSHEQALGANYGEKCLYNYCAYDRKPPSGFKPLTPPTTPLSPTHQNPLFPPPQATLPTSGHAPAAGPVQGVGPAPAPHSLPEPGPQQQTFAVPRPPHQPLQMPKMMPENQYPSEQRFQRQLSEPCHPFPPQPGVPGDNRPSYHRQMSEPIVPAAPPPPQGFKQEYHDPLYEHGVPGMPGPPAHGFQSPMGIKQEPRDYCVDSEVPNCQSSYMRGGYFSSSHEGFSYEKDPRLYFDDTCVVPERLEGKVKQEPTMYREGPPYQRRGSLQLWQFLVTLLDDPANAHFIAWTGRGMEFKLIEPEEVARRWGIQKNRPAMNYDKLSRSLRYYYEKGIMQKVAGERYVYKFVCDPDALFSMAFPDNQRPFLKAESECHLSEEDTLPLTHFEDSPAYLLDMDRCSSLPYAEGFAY
Sequence of ELF4 (Q99607 whole entry): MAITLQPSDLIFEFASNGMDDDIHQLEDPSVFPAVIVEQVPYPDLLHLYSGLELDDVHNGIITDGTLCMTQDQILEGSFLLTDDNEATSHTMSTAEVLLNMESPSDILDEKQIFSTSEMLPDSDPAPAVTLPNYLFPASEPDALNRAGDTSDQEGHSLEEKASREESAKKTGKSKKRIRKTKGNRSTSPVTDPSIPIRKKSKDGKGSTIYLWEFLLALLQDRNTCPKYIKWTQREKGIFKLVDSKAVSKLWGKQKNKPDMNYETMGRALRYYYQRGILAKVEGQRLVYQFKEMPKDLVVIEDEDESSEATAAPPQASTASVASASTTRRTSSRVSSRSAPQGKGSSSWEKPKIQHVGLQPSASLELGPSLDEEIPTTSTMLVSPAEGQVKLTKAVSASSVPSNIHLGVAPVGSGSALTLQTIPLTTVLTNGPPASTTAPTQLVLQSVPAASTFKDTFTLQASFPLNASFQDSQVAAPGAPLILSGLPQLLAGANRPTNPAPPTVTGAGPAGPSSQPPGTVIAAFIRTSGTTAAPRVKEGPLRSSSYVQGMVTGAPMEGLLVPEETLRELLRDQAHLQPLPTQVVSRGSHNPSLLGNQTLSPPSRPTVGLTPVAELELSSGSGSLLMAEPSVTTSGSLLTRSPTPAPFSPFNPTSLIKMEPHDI
Sequence of HSF1 (Q00613 whole entry): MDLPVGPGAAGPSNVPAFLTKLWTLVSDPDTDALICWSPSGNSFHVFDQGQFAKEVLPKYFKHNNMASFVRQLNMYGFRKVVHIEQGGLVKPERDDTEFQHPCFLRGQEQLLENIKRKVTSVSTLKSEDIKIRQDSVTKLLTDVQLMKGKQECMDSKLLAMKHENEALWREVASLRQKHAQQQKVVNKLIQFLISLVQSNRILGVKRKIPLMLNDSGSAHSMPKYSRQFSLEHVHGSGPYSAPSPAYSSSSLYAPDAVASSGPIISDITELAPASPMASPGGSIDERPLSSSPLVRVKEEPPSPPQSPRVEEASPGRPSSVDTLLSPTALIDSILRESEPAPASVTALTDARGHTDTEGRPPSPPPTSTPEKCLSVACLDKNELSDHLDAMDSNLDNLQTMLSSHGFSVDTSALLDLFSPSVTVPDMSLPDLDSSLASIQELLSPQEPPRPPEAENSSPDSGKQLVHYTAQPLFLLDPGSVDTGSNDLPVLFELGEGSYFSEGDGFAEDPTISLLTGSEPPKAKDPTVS

Consider AATCAA, for which the binding signal in the test with FEV was 1.19 fold enrichment (6-mer frequency, TF over GST control); in the test with ETV5, 1.14 fold enrichment (6-mer frequency, TF over GST control); with HSF1, 1.13 fold enrichment (6-mer frequency, TF over GST control); in the test with SPIC, 1.11 fold enrichment (6-mer frequency, TF over GST control); with ELF4, 1.21 fold enrichment (6-mer frequency, TF over GST control); with ELK4, 1.18 fold enrichment (6-mer frequency, TF over GST control). Moreover, the binding signal with ETV2 is 1.48 fold enrichment (6-mer frequency, TF over GST control); with ELF3 it was 1.24 fold enrichment (6-mer frequency, TF over GST control); with CRX it was 1.32 fold enrichment (6-mer frequency, TF over GST control); with ETV1 it was 1.19 fold enrichment (6-mer frequency, TF over GST control); in the test with ERF, 1.17 fold enrichment (6-mer frequency, TF over GST control); with ETV3L, 1.24 fold enrichment (6-mer frequency, TF over GST control). For the same sequence, the binding signal with ETS2 was 1.18 fold enrichment (6-mer frequency, TF over GST control); in the test with SPDEF, 1.11 fold enrichment (6-mer frequency, TF over GST control); with ETV7 it was 1.16 fold enrichment (6-mer frequency, TF over GST control); with ELF5, 1.16 fold enrichment (6-mer frequency, TF over GST control); with ETV3 it was 1.2 fold enrichment (6-mer frequency, TF over GST control); with ETV6 it was 1.2 fold enrichment (6-mer frequency, TF over GST control).

Source of the values: paper PMC7862700, “An all-to-all approach to the identification of sequence-specific readers for epigenetic DNA modifications on cytosine”.
